# PubChem BioAssay (Tox21)
# Several values for one entry are separate records, joined by “and”; a condition that tells them apart may be missing. Identical values can stand only once. Results filed as inconclusive are left out. Where a call stands in place of a potency, no number is given. The source holds several records for some structures; these can differ, active in one and inactive in another. Activity calls are given as the source filed them. Calls come from the whole dose curve; as a rule, active = well fitted curve in the direction sought with a large enough effect in the repeat runs; inconclusive = weak or mixed curves; inactive = no such curve, though single readings can be large; an effect the other way counts as inactive or inconclusive.
# Key:
# [1] = A CellTox Green Cytotoxicity Assay to monitor cytotoxicity in HEK293 cells - 32 hour (AID 1224881); note: nearly all actives have a fitted effect of over 40% in size; note: potency is the fitted concentration of half-maximal effect
# Method in brief: (§1)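 Fluorescence intensity, read at 0, 8, 16, 24, 32 and 40 h of compound treatment, reflected dye binding to DNA of dead HEK293 cells; compounds (23 nL, DMSO) were added 5 h after plating cells with reagent.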
# [2] = A CellTox Green Cytotoxicity Assay to monitor cytotoxicity in HepG2 cells - 0 hour (AID 1224882); note: nearly all actives have a fitted effect of over 35% in size
# Method in brief: (§2)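 Using 1536-well format, dye-containing HepG2 suspension was seeded, allowed 5 h at 37 C/5% CO2, dosed by pintool with compounds, positive and negative controls, and imaged for fluorescence across 40 h.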
# [3] = A CellTox Green Cytotoxicity Assay to monitor cytotoxicity in HepG2 cells - 32 hour (AID 1224883); note: nearly all actives have a fitted effect of over 50% in size; note: potency is the fitted concentration of half-maximal effect
# Method in brief: as §2
# [4] = A CellTox Green Cytotoxicity Assay to monitor cytotoxicity in HEK293 cells - 8 hour (AID 1224884); note: nearly all actives have a fitted effect of over 35% in size; note: potency is the fitted concentration of half-maximal effect
# Method in brief: as §1
# [5] = qHTS RealTime-Glo MT Cell Viability Assay in HepG2 cells - 16 hour (AID 1224885); note: nearly all actives have a fitted effect of over 50% in size; note: potency is the fitted concentration of half-maximal effect
# Method in brief: (§3)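 qHTS, HepG2, 600 cells/well, RealTime-Glo (NanoLuc + prosubstrate) added with cells; 5 h preincubation; DMSO compound addition; 37 C; luminescence at 0/8/16/24/32/40 h.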
# [6] = qHTS RealTime-Glo MT Cell Viability Assay in HEK293 cells - 24 hour (AID 1224886); note: nearly all actives have a fitted effect of over 50% in size; note: potency is the fitted concentration of half-maximal effect
# Method in brief: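 Assay medium contained NanoLuc luciferase plus cell-permeant prosubstrate, added with HEK293 cells at 600 cells/well. After 5 h at 37 C/5% CO2 compounds were added; plates stayed at 37 C for 40 h with serial luminescence reads.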
# [7] = qHTS RealTime-Glo MT Cell Viability Assay in HEK293 cells - 8 hour (AID 1224887); note: nearly all actives have a fitted effect of over 50% in size; note: potency is the fitted concentration of half-maximal effect
# Method in brief: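 Viable HEK293 cells reduce a cell-permeant prosubstrate; the product diffuses out and is consumed by NanoLuc in the medium to give light. Compounds went in after a 5 h incubation and plates were read over the treatment course.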
# [8] = A CellTox Green Cytotoxicity Assay to monitor cytotoxicity in HEK293 cells - 16 hour (AID 1224888); note: nearly all actives have a fitted effect of over 35% in size; note: potency is the fitted concentration of half-maximal effect
# Method in brief: as §1
# [9] = qHTS RealTime-Glo MT Cell Viability Assay in HepG2 cells - 0 hour (AID 1224889); note: nearly all actives have a fitted effect of over 50% in size
# Method in brief: as §3
# [10] = A CellTox Green Cytotoxicity Assay to monitor cytotoxicity in HepG2 cells - 8 hour (AID 1224890); note: nearly all actives have a fitted effect of over 45% in size; note: potency is the fitted concentration of half-maximal effect
# Method in brief: as §2
Structure (SMILES),Potency [1],Potency [2],Potency [3],Potency [4],Potency [5],Potency [6],Potency [7],Potency [8],Potency [9],Potency [10]
O=C(O)CF,inactive,inactive,inactive and 19.5 µM (active),inactive,inactive,inactive,inactive,inactive,inactive,inactive
C[C@]12CC[C@H]3[C@@H](CCC4=CC(=O)CC[C@@H]43)[C@@H]1CC[C@@H]2O,inactive,inactive,inactive,inactive,inactive,inactive,inactive,inactive,inactive,inactive
O=[N+]([O-])/N=C1\NCCN1Cc1ccc(Cl)nc1,inactive,inactive,inactive,inactive,inactive,inactive,inactive,inactive,inactive,inactive
Cl,inactive,inactive,inactive,inactive,inactive,inactive,inactive,inactive,inactive,inactive
O=NN(c1ccccc1)c1ccccc1,inactive,inactive,inactive,inactive,inactive,inactive,inactive,inactive,inactive,inactive
N#Cc1nn(-c2c(Cl)cc(C(F)(F)F)cc2Cl)c(N)c1S(=O)C(F)(F)F (centres undefined),inactive,inactive,inactive,inactive,inactive,19.6 µM (active),19.6 µM (active),inactive,inactive,inactive
CC(C)(c1ccc(OCC2CO2)cc1)c1ccc(OCC2CO2)cc1 (centres undefined),inactive,inactive,inactive,inactive,inactive,inactive,inactive,inactive,inactive,inactive
Clc1ccc(C(Cl)(Cl)Cl)cc1,inactive,inactive,inactive,inactive,inactive,inactive,inactive,inactive,inactive,inactive
CCCCOC(=O)COC(=O)c1ccccc1C(=O)OCCCC,inactive,inactive,inactive,inactive,inactive,inactive,inactive,inactive,inactive,inactive
Brc1ccc(Br)cc1,inactive,inactive,inactive,inactive,inactive,inactive,inactive,inactive,inactive,inactive
O=C1CCCO1,inactive,inactive,inactive,inactive,inactive,inactive,inactive,inactive,inactive,inactive
CCOS(=O)(=O)OCC,inactive,inactive,inactive,inactive,inactive,inactive,inactive,inactive,inactive,inactive
CC(C)(c1ccccc1)c1ccc(O)c(C(C)(C)c2ccccc2)c1,38.5 µM (active) and 43.6 µM (active),inactive,48.5 µM (active) and 43.6 µM (active),inactive,54.4 µM (active) and 43.6 µM (active),19.3 µM (active) and 30.9 µM (active),21.7 µM (active) and 30.9 µM (active),43.2 µM (active),inactive,48.5 µM (active) and 49 µM (active)
Clc1cccc(Cl)c1,inactive,inactive,inactive,inactive,inactive,inactive,inactive,inactive,inactive,inactive
CCC1(c2ccc(N)cc2)CCC(=O)NC1=O (centres undefined),inactive,inactive,inactive,inactive,inactive,inactive,inactive,inactive,inactive,inactive
C[N+](C)(C)CC(=O)O,inactive,inactive,inactive,inactive,inactive,inactive,inactive,inactive,inactive,inactive
CN(C)c1ccccc1,inactive,inactive,inactive,inactive,inactive,inactive,inactive,inactive,inactive,inactive
CC(O)CN(CC(C)O)CC(C)O (centres undefined),inactive,inactive,inactive,inactive,inactive,inactive,inactive,inactive,inactive,inactive
COC(=O)Nc1nc2ccccc2[nH]1,inactive,inactive,6.17 µM (active) and inactive,inactive,inactive,inactive,inactive,inactive,inactive,inactive

Structure (SMILES),Potency [1],Potency [2],Potency [3],Potency [4],Potency [5],Potency [6],Potency [7],Potency [8],Potency [9],Potency [10]
N#CC(c1ccccc1)c1ccccc1,inactive,inactive,inactive,inactive,inactive,inactive,inactive,inactive,inactive,inactive
N#Cc1cccnc1,inactive,inactive,inactive,inactive,inactive,inactive,inactive,inactive,inactive,inactive
C[N+](C)(C)CC(=O)[O-],inactive,inactive,inactive,inactive,inactive,inactive,inactive,inactive,inactive,inactive
CC[n+]1c(-c2ccccc2)c2cc(N)ccc2c2ccc(N)cc21,inactive,inactive,inactive,inactive,inactive,6.89 µM (active) and 9.52 µM (active),34.5 µM (active),inactive,inactive,inactive
Nc1ncn[nH]1,inactive,inactive,inactive,inactive,inactive,inactive,inactive,inactive,inactive,inactive
CCC/C=N/O,inactive,inactive,inactive,inactive,inactive,inactive,inactive,inactive,inactive,inactive
[CH3][Sn]([Cl])([Cl])[Cl],inactive,inactive,inactive,inactive,inactive,inactive,inactive,inactive,inactive,inactive
CC(C)(O)C#N,inactive,inactive,inactive,inactive,inactive,inactive,inactive,inactive,inactive,inactive
CCCCCCCCCc1ccc(O)cc1,inactive,inactive,39.3 µM (active) and 34.7 µM (active),inactive,inactive,7.84 µM (active) and 4.9 µM (active),6.99 µM (active) and 4.36 µM (active),inactive,inactive,inactive
N#CCCCCC#N,inactive,inactive,inactive,inactive,inactive,inactive,inactive,inactive,inactive,inactive
CNC(=S)S,inactive,inactive,inactive,inactive,inactive,inactive,inactive,inactive,inactive,inactive
CCOP(=O)(OCC)OCC,inactive,inactive,inactive,inactive,inactive,inactive,inactive,inactive,inactive,inactive
CC1(C)Cc2cccc(O)c2O1,inactive,inactive,inactive,inactive,inactive,inactive,inactive,inactive,inactive,inactive
CC(C)(c1ccccc1)c1ccc(O)cc1,27.3 µM (active) and 24.5 µM (active),inactive,48.6 µM (active) and 24.5 µM (active),8.64 µM (active) and 49 µM (active),inactive,43.3 µM (active) and 24.5 µM (active),48.6 µM (active) and 34.7 µM (active),24.3 µM (active) and 43.6 µM (active),inactive,inactive and 43.6 µM (active)
COP(=S)(OC)Oc1ccc(Sc2ccc(OP(=S)(OC)OC)cc2)cc1,inactive,inactive,inactive,inactive,inactive,inactive,inactive,inactive,inactive,inactive
CC1(C)C(C(=O)OC(C#N)c2cccc(Oc3ccccc3)c2)C1(C)C (centres undefined),inactive,inactive,inactive,inactive,inactive,inactive,inactive,inactive,inactive,inactive
CCCCCCCC[N+](C)(CCCCCCCC)CCCCCCCC,17.3 µM (active) and 27.6 µM (active) and 11 µM (active),inactive,8.69 µM (active) and 19.5 µM (active) and 13.8 µM (active),24.5 µM (active) and 13.8 µM (active),15.5 µM (active) and 21.9 µM (active) and 13.8 µM (active),548 nM (active) and 138 nM (active) and 2.19 µM (active),9.75 µM (active) and 21.9 µM (active) and 15.5 µM (active),24.5 µM (active) and 24.6 µM (active) and 15.5 µM (active),inactive,21.8 µM (active) and 39 µM (active) and 21.9 µM (active)
COP(=O)(NC(C)=O)SC (centres undefined),inactive,inactive,inactive,inactive,inactive,inactive,inactive,inactive,inactive,inactive
CC(C)COC(=O)c1ccccc1C(=O)OCC(C)C,inactive,inactive,inactive,inactive,inactive,inactive,,inactive,inactive,inactive
